Potency data for 40 compounds are collected here from PubChem BioAssay (NCATS).

Inconclusive results are not listed. A call without a number means that no potency is given here. Calls of active or inactive are those of the source. Calls follow the shape of the dose curve; as a rule, active = well fitted inhibition curve with a large enough effect in the repeat runs; inconclusive = weak or mixed curves; inactive = flat fitted curve, though single readings scatter.
Potency is read from the fitted curve at half-maximal effect.

For the assay, the target named is Cytochrome P450 2D6 (Homo sapiens) (UniProt P10635). Kind of assay: Cytochrome P450 family 2 subfamily D member 6 (CYP2D6) small molecule antagonists: luciferase biochemical (cell-free) qHTS assay (AID 1645840). Also: nearly all actives have a fitted effect of over 55% in size. The following applies: P450-Glo CYP2D6 enzyme, luciferin luminescence, 1 h; series mostly up to 57.4 µM. The protocol: National Center for Advancing Translational Sciences [NCATS] Assay Overview: Cytochrome P450 (CYP) enzymes are membrane-bound hemeproteins that play a key role in metabolism of drugs and xenobiotics. Assaying the effect of chemicals on CYP isozymes is useful to minimize the adverse drug reactions and toxicities in drug development process. Chemical compounds were tested for their effect on CYP enzyme activities by using P450-Glo (TM) screening systems (Promega Corporation, Madison, WI). These systems provide a luminescent method containing proluciferin substrates and are converted to luciferin products by CYP isozymes. The luciferin products formed are detected with a luciferin detection reagent, and the amount of light produced is proportional to CYP activity. P450-Glo (TM) CYP2D6 screening system (Catalog. No. V9890) was used to detect the compounds that interfere in CYP2D6 activity.
Chain of Cytochrome P450 2D6 (Homo sapiens) (P10635 whole entry, looked up): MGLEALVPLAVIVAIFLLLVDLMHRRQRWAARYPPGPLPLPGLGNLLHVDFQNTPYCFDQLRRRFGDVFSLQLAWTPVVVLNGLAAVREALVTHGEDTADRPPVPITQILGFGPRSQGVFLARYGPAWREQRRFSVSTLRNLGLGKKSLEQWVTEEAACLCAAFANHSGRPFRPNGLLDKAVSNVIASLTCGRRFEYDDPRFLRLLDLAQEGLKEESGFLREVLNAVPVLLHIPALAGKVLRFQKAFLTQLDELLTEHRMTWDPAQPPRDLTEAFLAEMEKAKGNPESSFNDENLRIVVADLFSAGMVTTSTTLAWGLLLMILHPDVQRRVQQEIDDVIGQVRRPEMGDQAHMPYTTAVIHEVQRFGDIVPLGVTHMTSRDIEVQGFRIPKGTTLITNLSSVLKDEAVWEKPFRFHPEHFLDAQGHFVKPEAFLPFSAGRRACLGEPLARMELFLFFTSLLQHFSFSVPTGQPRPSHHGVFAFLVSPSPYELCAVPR
Assay Protocol Summary: Two ul of enzyme-substrate mix was dispensed into medium binding white/solid 1536-well plates (Greiner Bio-One North America Inc., Monroe, NC) using a Flying Reagent Dispenser (FRD, Aurora Discovery, San Diego, CA). […] The assay plates were incubated at room temperature for 10 min. Then 2 ul of NADPH regeneration solution was added to each well of the assay plates using an FRD and incubated at room temperature for 1 h. The reaction was stopped by adding 4 ul of detection reagent using an FRD and after 20 min incubation at room temperature, the luminescence signal was measured using a ViewLux plate reader (Perkin Elmer, Shelton, CT). Data were expressed as relative luminescence units.
A general note: qHTS replaces the single test concentration by a dilution series.
As for `O=C1c2ccccc2S(=O)(=O)N1CCCCN1CCN(c2ncccn2)CC1`, the Potency was 0.871 µM (active).
The value for `CC(=O)Nc1ccc(OCCOCCOc2ccc(NC(C)=O)cc2)cc1` was “inactive”; that for `O=C(O)c1ccc(OCCCOc2ccc(C(=O)O)cc2)cc1` was 12.3 µM (active); that for `Cc1[nH]c(C)c(Cl)c(=O)c1Cl` was “inactive”.
Take `CC[C@]12CCCN3CCc4c(n(c5ccccc45)[C@@](O)(C(=O)OC)C1)[C@@H]32`: the Potency was 11 µM (active).
The value for `CC(N)CCCC(C)(C)O` (stereo not given) was “inactive”.
The result for `CC(=O)[C@@]1(O)CC[C@H]2[C@@H]3C[C@H](C)C4=CC(=O)C=C[C@]4(C)[C@@]3(F)[C@@H](O)C[C@@]21C` reads “inactive”; that for `Cc1cccc(C)c1NC(=O)CC12CCCN1CCC2`, “inactive”; that for `CC1(C)S[C@@H]2[C@H](N=CN3CCCCCC3)C(=O)N2[C@H]1C(=O)O`, “inactive”.
The result for `CN(C/C=C/C#CC(C)(C)C)Cc1cccc2ccccc12` reads 0.0347 µM (active); that for `CCCCCOC(=O)Nc1nc(=O)n([C@@H]2O[C@H](C)[C@@H](O)[C@H]2O)cc1F`, “inactive”.
In the case of `CC(C)c1cc2c(cc1S(=O)(=O)O)[C@@]1(C)CCC[C@@](C)(C(=O)O)[C@@H]1CC2`, the Potency entry was “inactive”.
For `Cc1cccc(Nc2ccccc2C(=O)O)c1C`, the Potency result was “inactive”.
`Cc1c(C(=O)NCCO)[n+](=O)c2ccccc2n1[O-]`: the Potency result is “inactive”.
The value for `O=C(O)[C@@H]1[C@H]2C[C@H]3c4[nH]c5ccccc5c4CCN3C[C@@H]2CC[C@@H]1O` was 0.977 µM (active).
The value for `O=C(O)c1cc(=O)c2ccccc2o1` was “inactive”.
The value for `NC(=O)c1ccc([N+](=O)[O-])cc1Cl` was “inactive”.
As for `O=C(O)c1ccccc1C(=O)Nc1ccc(S(=O)(=O)Nc2nccs2)cc1`, the Potency result was “inactive”.
For the compound `CN1C(C)(C)CCCC1(C)C`, the Potency was 3.89 µM (active).
The value for `Nc1c2c(nc3c1CCC3)CCCC2` was 12.3 µM (active); that for `CCCCCC(C)N` (stereo not given) was “inactive”; that for `C[n+]1ccccc1/C=N/O` was “inactive”.
For `CCOC(=O)[C@H](CCc1ccccc1)N[C@@H](C)C(=O)N1CCC[C@H]1C(=O)O`, the Potency entry is “inactive”.
The value for `COC(=O)c1ccc(O)cc1` was “inactive”.
The result for `CC(=O)N[C@H]1[C@H]([C@H](O)[C@H](O)CO)OC(C(=O)O)=C[C@@H]1N=C(N)N` reads “inactive”; that for `CCN(CC)CC1CCCCN1CC(=O)N1c2ccccc2C(=O)Nc2cccnc21` (stereo not given), “inactive”; that for `O=C(O)C(S)C(S)C(=O)O` (stereo not given), “inactive”.
The value for `NC(=O)NS(=O)(=O)c1ccc(N)cc1` was “inactive”; that for `O=c1[nH]c(=O)c2ccccc2o1` was “inactive”; that for `Nc1ncnc(Nc2ccccc2)n1` was “inactive”.
As to `NS(=O)(=O)c1ccc(C(=O)O)cc1`, the Potency result was “inactive”.
For `CC(=O)N1C[C@H](O)C[C@H]1C(=O)O`, the Potency entry was “inactive”.
Regarding `O=C(O)COC(=O)Cc1ccccc1Nc1c(Cl)cccc1Cl`, the Potency entry was “inactive”.
The value for `OCc1ccc(Cl)cc1Cl` was “inactive”.
For `CC(=O)Nc1ccccc1`, the Potency entry was “inactive”.
In the case of `COc1ccc(C(=O)NCc2ccc(OCCN(C)C)cc2)cc1OC`, the Potency entry is “inactive”.
The value for `CCc1cccc(CC)c1NC(=O)CN(CC(=O)O)CC(=O)O` was “inactive”; that for `CC(=O)SC[C@@H](Cc1ccccc1)C(=O)NCC(=O)OCc1ccccc1` was 6.17 µM (active); that for `O=C(/C=C/c1ccc(O)c(O)c1)O[C@@H]1C[C@@](OC(=O)/C=C/c2ccc(O)c(O)c2)(C(=O)O)C[C@@H](O)[C@@H]1O` was “inactive”.
The result for `O=C(NCCCN1CCOCC1)c1ccc(Cl)cc1` reads 2.72 µM (active).
